The campaign covered roughly 63,000 compounds. About 1,100 (1.7%) were called active.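 The calls were made as follows: active = compounds whose percent cytotoxicity in the single-dose primary screen, scaled between solvent and toxic-drug controls, exceeds 50; inactive = the rest.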 This excerpt belongs to a sample that is enriched for actives. Results with a measured potency or affinity are listed apart.
Assay: cytotoxicity in KRAS-transformed pancreatic duct cells, primary screen, cell-based, fluorescence, HTS (AID 431);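 also: 0% = DMSO solvent wells and 100% = doxorubicin-treated wells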
Conditions: HPDE-C7K KRASV12 cells, Alamar Blue viability, 48 h; at 10 µM; hits give high values

Structure (SMILES) | cytotoxicity
C=CCn1c(N)nc2ccccc21 | -9.7% (inactive)
CCCC(=O)Nc1cc(-c2nn(C)c(=O)c3ccccc23)ccc1N1CCCCC1 | -4.5% (inactive)
COc1cc2nc(-c3cccs3)oc(=O)c2cc1OC | 9.6% (inactive)
COc1ccc(C(=O)n2cnc(N)n2)cc1 | 6.1% (inactive)
COc1cccc(C2=NOC(C(=O)NCc3ccc(F)cc3)C2)c1 (stereo not drawn) | 49.7% (inactive)
CNS(=O)(=O)c1ccc(Oc2ccc(S(=O)(=O)NC)cc2)cc1 | 9.9% (inactive)
CC(=O)Oc1c(S(=O)(=O)c2ccc(C)cc2)c(C)nn1C(C)(C)C | 3.3% (inactive)
CC1CCN(c2nnc(N3CCC(C)CC3)c3ccccc23)CC1 | -2.9% (inactive)
C=CCc1cccc(/C=N/c2ncn[nH]2)c1O | 18.3% (inactive)
CC(C)c1ccc2oc(-c3ccc(N)cc3)nc2c1 | -11.3% (inactive)
Cc1ccc(S(=O)(=O)Cn2nnnc2CN2CCCC3(CCCCC3)C2)cc1 | 4.3% (inactive)
Cc1cc(NC(=O)c2ccc(Cn3nc(C)c(Br)c3C)o2)no1 | 6.8% (inactive)
CCCCn1nnnc1SCC(=O)Nc1ccc(C)cc1 | -4.8% (inactive)
Cn1cnc2c(N3CCCCC3)nccc21 | 3.7% (inactive)
COc1ccc(C(=O)c2sc(NC(C)C)nc2N)cc1OC | -12.6% (inactive)
COc1cccc(N2CCN(Cc3coc4c(Cl)cc(Cl)cc4c3=O)CC2)c1 | 65% (active)
N#CC(C(=O)OC1CCCCC1)c1nc2ccccc2nc1N1CCCCC1 (stereo not drawn) | 5.4% (inactive)
OC(CCN1CCCCC1)(c1ccccc1)C1CCCCC1 (stereo not drawn) | 14.3% (inactive)
Clc1ccc(C2=Nn3c(nnc3-c3n[nH]c4c3CCC4)SC2)cc1 | 25.9% (inactive)
N#Cc1nc(COc2ccccc2)oc1NCCN1CCOCC1 | -18.1% (inactive)
Cc1nnc2n1N=CC=C(C(C)(C)C)S2 | -17.2% (inactive)

Structure (SMILES) | cytotoxicity
CCOC(=O)COc1ccc(S(=O)(=O)NCCC2=CCCCC2)cc1 | 53.1% (active)
CCCOC(=O)c1ccc(OC(=O)c2ccco2)cc1 | 1.8% (inactive)
CCOC(=O)c1ccc(N2C(=O)CC(Sc3nnc(C)s3)C2=O)cc1 (stereo not drawn) | -5.1% (inactive)
Cc1nnc(SC(=O)N2c3ccccc3Sc3ccccc32)s1 | -0.5% (inactive)
O=C(Nc1ccccc1-c1nc2ccccc2o1)c1ccc2c(c1)OCCO2 | 79% (active)
COc1ccc(NC(=O)CSc2nnc(-c3ccncc3)n2CC2CCCO2)c(OC)c1 (stereo not drawn) | -18.3% (inactive)
Cc1oc2c(O)c(O)ccc2c(=O)c1-c1cnn(-c2ccccc2)c1 | 0.8% (inactive)
COCCCn1cnc2c(c1=O)c1nc3ccccc3nc1n2-c1ccc(C)cc1 | -9.5% (inactive)
C=C(C)COc1ccc(-c2nc(N)ncc2Oc2ccccc2OC)c(O)c1 | -4.5% (inactive)
CCN(CC)C(=O)c1sc(NC(=O)Cc2cccs2)c(C#N)c1C | -10.4% (inactive)
COc1ccc(OC)c(NC(=O)c2cc3n(n2)C(C(F)(F)F)CC(c2ccc4c(c2)OCO4)N3)c1 (stereo not drawn) | 42.4% (inactive)
O=C(NCc1ccccn1)c1cn(CCc2ccccc2)nn1 | -5% (inactive)
Cc1cc2cc(CN(Cc3ccc4c(c3)OCO4)Cc3nnnn3C3CCCC3)c(=O)[nH]c2cc1C | 2.4% (inactive)
CCOc1ccc(N2CC(C(=O)Nc3cccc(C)c3C)CC2=O)cc1 (stereo not drawn) | 15.6% (inactive)
CCc1nnc(NC(=O)CSc2nnc(-c3ccccc3O)n2-c2ccc(C)cc2)s1 | -7.5% (inactive)
CCCCC(c1nnnn1CC1CCCO1)N1CCN(c2cc(Cl)ccc2C)CC1 (stereo not drawn) | 36.2% (inactive)
COc1cc(C2NC(=O)c3ccccc3O2)cc(OC)c1OC (stereo not drawn) | -13.8% (inactive)
CCOc1ccccc1NC(=O)NC1CCN(CC(=O)Nc2ccc3c(c2)OCCO3)CC1 | -18.3% (inactive)
O=C(NC1CCCc2ccccc21)C1CCN(S(=O)(=O)c2cnc[nH]2)CC1 (stereo not drawn) | -2.5% (inactive)
Cc1cccc(OCCCN2CCCCCC2)c1 | 18.4% (inactive)
CCOc1ccccc1CN1CCN(S(C)(=O)=O)CC1 | -4.6% (inactive)

Structure (SMILES) | cytotoxicity
O=C(CCN1c2ccccc2Sc2ccccc21)OCc1nnc(-c2ccccc2)o1 | 3.5% (inactive)
Cc1cccn2c(=O)c(/C=N/O)c(N3CCCCC3)nc12 | 3.4% (inactive)
CCCOC(=O)CCCCC1SCC(NC(=O)OC)C1NC(=O)OC (stereo not drawn) | 5.4% (inactive)
Nc1nc(SCC(=O)N2CCCc3ccccc32)[nH]c(=O)c1-c1ccccc1 | 2.5% (inactive)
COc1ccc(S(=O)(=O)n2nc(OC(=O)c3c(-c4ccccc4Cl)noc3C)cc2N)cc1 | 51.1% (active)
CCN1C(=O)CC(C(=O)Nc2ccc(F)cc2)SC1=Nc1cccc(OC)c1 (stereo not drawn) | -9.1% (inactive)
CCOC(=O)N1CCC(NC(=O)Cn2c3c(c(-c4ccccc4Cl)cc2=O)CCC3)CC1 | 4.9% (inactive)
Nc1nc2nonc2nc1N1CCCCC1 | -2.7% (inactive)
CCOc1ccc(Nc2c3c(nc4ncnn24)CC(C)CC3)cc1 (stereo not drawn) | 4.3% (inactive)
N#CC1=C2SCN(c3ccccc3)CN2C(=O)CC1c1cccs1 (stereo not drawn) | 2.6% (inactive)
O=C(CCn1c(=O)c2sccc2n(CC(=O)OCc2ccccc2)c1=O)NCc1ccco1 | -12.9% (inactive)
O=C(OC1CCCCC1)c1ccc(NC(=O)c2ccco2)cc1 | 74.9% (active)
CCOC(=O)c1c(CN2CCN(CCO)CC2)n(C)c2cc(Br)c(OC)cc12 | 98.7% (active)
COc1ccc(NC(=O)N2CCCC(c3nc(-c4ccc(C(C)C)cc4)no3)C2)cc1 (stereo not drawn) | 65.6% (active)
Cn1c(=O)c2c(nc(CN3CCN(c4ccc(F)cc4)CC3)n2CCN2CCOCC2)n(C)c1=O | -4.6% (inactive)
CS(=O)(=O)N(CC(=O)N1CCN(Cc2ccccc2)CC1)Cc1ccccc1 | -3% (inactive)
CCOc1ccc(CNC(=O)NS(=O)(=O)c2ccc(OC)cc2)cc1 | -11.3% (inactive)
COc1cccc(OC)c1-c1nn2c(-c3ccccc3Cl)nnc2s1 | 17.5% (inactive)
Clc1ccccc1CNc1ncnc2nc[nH]c12 | -10.1% (inactive)
CCOC(=O)c1cc2c(=O)n3cccc(C)c3nc2n(C)c1=N | 58.1% (active)
O=C(CN1C(=O)C2C3C=CC(C3)C2C1=O)N1CC(=O)N(CCc2ccccc2)C(=O)C1 (stereo not drawn) | -4.4% (inactive)

From PubChem BioAssay AID431 (Sanford-Burnham Center for Chemical Genomics, 2006)
